Results on eight molecules are retold here after PubChem BioAssay (Tox21).

Inconclusive results are not listed. Calls of active or inactive are those of the source. Unless noted, calls follow the shape of the full dose curve. Square brackets hold non-standard residues; d marks the D form. Peptide text beside a SMILES is read from it. * marks the point of attachment. Sta = CC(C)C[C@H](N)[C@@H](O)CC(=O)O; Isovaleryl = CC(C)CC(=O)*

Experiment [1] in a line: Nuclear factor erythroid 2-related factor 2/antioxidant responsive element (Nrf2/ARE) small molecule agonists: qHTS cell viability counter screen in human keratinocytes (AID 1919968; active = well fitted curve in the direction sought with a large enough effect in the repeat runs; an effect the other way counts as inactive or inconclusive; also: nearly all actives have a fitted effect of over 55% in size; also: potency is read from the fitted curve at half-maximal effect). In outline:
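Measured as CellTiter-Fluor fluorescence, this readout tracks cytotoxicity in the same wells as the ARE-luciferase screen. HaCaT reporter cells (1,500/well) received compounds after a 5 h pre-incubation and were exposed for 23 h.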
For orientation: Quantitative high-throughput screening tests each substance at several concentrations.

The nature of experiment [2]: Nuclear factor erythroid 2-related factor 2/antioxidant responsive element (Nrf2/ARE) small molecule agonists: luciferase reporter gene qHTS assay in human keratinocytes (AID 1919969). Also: nearly all actives have a fitted effect of over 35% in size. Also: potency is read from the fitted curve at half-maximal effect.
The target in experiment [3] is Gonadotropin-releasing hormone receptor (Homo sapiens) (UniProt P30968). Nature of the experiment: Human gonadotropin-releasing hormone receptor (GnRHR) small molecule agonists, calcium flux assay in GnRHR-HEK293 cells (AID 1920063). Also: nearly all actives have a fitted effect of over 35% in size. In outline:
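Fluorescence kinetics (480 nm excitation, 540 nm emission; 3 min, 1 s steps) report calcium mobilisation in human GnRHR-HEK293 cells in agonist mode. Dye incubation: 1 h, 37 C.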

The target in experiment [4] is KiSS-1 receptor (Homo sapiens) (UniProt Q969F8). As to the kind of experiment: Human kisspeptin (KISS1R) small molecule agonists, calcium flux assay in KISS1R-HEK293 cells (AID 1920064; active = well fitted curve in the direction sought with a large enough effect in the repeat runs; an effect the other way counts as inactive or inconclusive). In outline: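 Measures KISS1R agonism through calcium-sensitive dye fluorescence in stably transfected HEK293 cells, read for 3 min after pin-tool compound delivery; 15-point titrations in triplicate.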
KiSS-1 receptor (Homo sapiens), sequence (Q969F8 whole entry, looked up): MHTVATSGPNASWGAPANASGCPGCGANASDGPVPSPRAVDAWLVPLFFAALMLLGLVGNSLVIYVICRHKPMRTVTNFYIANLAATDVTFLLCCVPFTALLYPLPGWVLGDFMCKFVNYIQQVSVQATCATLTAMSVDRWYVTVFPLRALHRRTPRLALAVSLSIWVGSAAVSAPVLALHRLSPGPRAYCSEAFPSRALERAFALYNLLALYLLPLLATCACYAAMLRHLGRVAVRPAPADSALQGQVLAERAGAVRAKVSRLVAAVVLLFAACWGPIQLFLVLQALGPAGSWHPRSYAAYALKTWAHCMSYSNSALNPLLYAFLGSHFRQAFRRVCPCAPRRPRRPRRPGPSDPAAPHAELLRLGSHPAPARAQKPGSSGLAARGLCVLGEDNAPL
A general note: Calcium assays in cells follow changes in intracellular calcium, usually with a dye or a luminescent sensor.

A short description of experiment [5]: G protein-coupled receptor (GPCR) small molecule agonists, calcium flux assay: HEK293 wild type cell line counter screen (AID 1920065). Summed up: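 Readout: fluorescence at 480 nm excitation/540 nm emission, sampled at 1 s intervals for 3 min. Cells had been cultured 18 h, then dye-loaded 1 h at 37 C before compound or ATP addition.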
A short description of experiment [6]: p53 small molecule agonists, cell-based qHTS assay with human liver microsomes (AID 1963577).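 Also: p53 response element beta-lactamase reporter cells with liver microsomes plus NADPH.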 In outline: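 16 h, 37 C exposure of p53RE-bla cells to compounds with human liver microsomes and NADPH (0.5 mg/mL final each); detection via LiveBLAzer mixture, 2 h dark at room temperature.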
Experiment [7] can be described thus: p53 small molecule agonists, cell-based qHTS assay with human liver microsomes: qHTS cell viability counter screen (AID 1963579). Also: nearly all actives have a fitted effect of over 45% in size. Summed up: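 In this multiplexed counter screen, the reporter plates were subsequently treated with CellTiter-Glo so that cell viability, reflected by luminescence, could be recorded for p53RE-bla cells dosed 16 h with compounds under microsomal activation (HLM and NADPH).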

A short description of experiment [8]: p53 small molecule agonists, cell-based qHTS assay with rat liver microsomes: qHTS cell viability counter screen (AID 1963580). Also: nearly all actives have a fitted effect of over 45% in size. In outline:
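p53RE-bla HCT-116 cells (4,000/well) rested 5 h at 37 C, then given Tox21 compounds in DMSO with rat liver microsomes (0.5 mg/mL final) plus NADPH (0.5 mg/mL final) for 16 h at 37 C. Viability read by CellTiter-Glo luminescence after 30 min at room temperature.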

Experiment [9] can be described thus: p53 small molecule agonists, cell-based qHTS assay: qHTS cell viability counter screen (AID 1963581). Also: nearly all actives have a fitted effect of over 45% in size. Also: potency is read from the fitted curve at half-maximal effect. In outline: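 In the same plates used for the p53 bla reporter, HCT-116 cells given compounds for 16 h at 37 C received CellTiter-Glo; luminescence was recorded 30 min later at room temperature.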
The nature of experiment [10]: p53 small molecule agonists, cell-based qHTS assay (AID 1963582; active = well fitted activation curve with a large enough effect in the signal ratio in the repeat runs, not every such curve was filed as active; the % refers to the signal ratio; also: potency is read from the fitted curve at half-maximal effect). Summed up: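 Compounds are pin-transferred in DMSO onto p53RE-bla cells and incubated 16 h at 37 C. The B/G FRET beta-lactamase substrate is then applied for 2 h at RT and fluorescence recorded.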
Experiment [11] concerns the target 5-hydroxytryptamine receptor 2A (Homo sapiens) (UniProt P28223). As to the kind of experiment: 5-hydroxytryptamine receptor 2A (HTR2A) small molecule agonists, cell-based qHTS assay (AID 1963587). Also: nearly all actives have a fitted effect of over 30% in size. Summed up:
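HTR2A-CHO cells, plated 18 h at 37 C/5% CO2, dye-loaded 1 h at 37 C; compounds in DMSO added by pin tool (agonist mode). Intracellular calcium flux read as kinetic fluorescence on FDSS over 2 min at 1 s intervals.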

Experiment [12] has as its target Muscarinic acetylcholine receptor M1 (Homo sapiens) (UniProt P11229). As to the kind of experiment: Cholinergic receptor muscarinic 1 (CHRM1) small molecule antagonists, cell-based qHTS assay (AID 1963588). Also: nearly all actives have a fitted effect of over 40% in size. Also: potency is read from the fitted curve at half-maximal effect. Summed up: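 CHRM1-CHO calcium-flux assay, antagonist mode. Cells were seeded 18 h, dye-loaded 1 h at 37 C and given compound for 5 min at RT, then acetylcholine was added at 50nM. FDSS fluorescence was read 3 min; 15 concentrations, three runs.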

For experiment [13] the target is unchanged. Nature of the experiment: Cholinergic receptor muscarinic 1 (CHRM1) small molecule agonists, cell-based qHTS assay (AID 1963589). Also: nearly all actives have a fitted effect of over 35% in size. Summed up: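 Each compound was tested at 15 concentrations across three independent runs on dye-loaded CHO cells stably expressing human CHRM1, reading intracellular calcium fluorescence kinetically at 1 sec intervals.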
Experiment [14] addresses D(2) dopamine receptor (Homo sapiens) (UniProt P14416). Nature of the experiment: Dopamine D2 receptor (DRD2) small molecule agonists, cell-based qHTS assay (AID 1963594). Also: nearly all actives have a fitted effect of over 35% in size. Summed up:
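HEK293 cells stably expressing DRD2 were cultured 24 h at 37 C, then given Ro20-1724 (0.1 mM final) and compounds for 10 min at room temperature. NKH477 (200nM) was then added for 30 min. cAMP was read by HTRF.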

Experiment [15] has as its target 5-hydroxytryptamine receptor 2A (Homo sapiens) (UniProt P28223). As to the kind of experiment: 5-hydroxytryptamine receptor 2A (HTR2A) small molecule antagonists, cell-based qHTS assay (AID 1963586). Also: nearly all actives have a fitted effect of over 45% in size. In outline: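 Antagonist-mode intracellular calcium assay: DOI (4 nM) added after 5 min compound pre-incubation at room temperature to dye-loaded HTR2A-CHO cells. Fluorescence followed for 3 min, sampled every second.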

Experiment [16] is described as follows: cAMP Responsive Elements (CRE) small molecule antagonists, cell-based qHTS assay (AID 1963591; active = well fitted inhibition curve with a large enough effect in the signal ratio in the repeat runs, not every such curve was filed as active; the % refers to the signal ratio). In outline:
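Inhibition of NKH477-driven (0.25 uM final) CRE-beta-lactamase signal in HEK293T cells, 3 h compound exposure at 37 °C, detected by FRET substrate fluorescence.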

Experiment [17] addresses Beta-2 adrenergic receptor (Homo sapiens) (UniProt P07550). Nature of the experiment: Adrenergic beta2 receptor (ADRB2) small molecule antagonists, cell-based qHTS assay (AID 1963592). Also: series mostly up to about 92 µM; nearly all actives have a fitted effect of over 50% in size. Summed up: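 Cells (CHO, stable ADRB2 overexpression) incubated 18-20hr at 37C; compounds added from DMSO; agonist mix (1nM isoproterenol, 100uM IBMX, 25uM Ro-20-1724) added; 0.5hr RT; d2-cAMP and anti-cAMP-cryptate added; 1hr RT; 665/615 nm read.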

The target in experiment [18] is D(2) dopamine receptor (Homo sapiens) (UniProt P14416). As to the kind of experiment: Dopamine D2 receptor (DRD2) small molecule antagonists, cell-based qHTS assay (AID 1963595; active = well fitted inhibition curve with a large enough effect in the signal ratio in the repeat runs, with a control signal flat; the % refers to the signal ratio). Summed up: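 Stable D2 receptor HEK293 line, 24 h after seeding. Compound preincubated 10 min, then quinpirole (12 nM) with forskolin analogue NKH477 (200 nM), 30 min, room temperature. Detection by time-resolved FRET of cAMP.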
D(2) dopamine receptor (Homo sapiens), sequence (P14416 whole entry, looked up): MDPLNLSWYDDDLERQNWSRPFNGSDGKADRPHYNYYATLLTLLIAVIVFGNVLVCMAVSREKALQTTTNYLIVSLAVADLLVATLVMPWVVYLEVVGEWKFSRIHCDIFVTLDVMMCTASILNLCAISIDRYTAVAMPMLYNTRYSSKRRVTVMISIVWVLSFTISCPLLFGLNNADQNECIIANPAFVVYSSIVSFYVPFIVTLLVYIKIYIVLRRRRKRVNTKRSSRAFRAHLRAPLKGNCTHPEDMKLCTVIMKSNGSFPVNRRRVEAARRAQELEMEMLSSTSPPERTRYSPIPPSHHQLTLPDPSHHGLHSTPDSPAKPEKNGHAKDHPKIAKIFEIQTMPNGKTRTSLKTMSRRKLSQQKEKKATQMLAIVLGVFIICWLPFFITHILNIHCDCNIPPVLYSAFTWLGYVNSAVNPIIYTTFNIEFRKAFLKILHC

Experiment [19] can be described thus: cAMP Responsive Elements (CRE) small molecule agonists, cell-based qHTS assay (AID 1963590). Summed up: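 Cell line: CRE-bla HEK 293T; medium DMEM/10% dialyzed FBS/0.1 mM NEAA/1 mM pyruvate/25 mM HEPES; 3 h compound exposure; beta-lactamase FRET readout after 2 h substrate loading at RT.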

Gonadotropin-releasing hormone receptor (Homo sapiens), sequence (P30968 whole entry, looked up): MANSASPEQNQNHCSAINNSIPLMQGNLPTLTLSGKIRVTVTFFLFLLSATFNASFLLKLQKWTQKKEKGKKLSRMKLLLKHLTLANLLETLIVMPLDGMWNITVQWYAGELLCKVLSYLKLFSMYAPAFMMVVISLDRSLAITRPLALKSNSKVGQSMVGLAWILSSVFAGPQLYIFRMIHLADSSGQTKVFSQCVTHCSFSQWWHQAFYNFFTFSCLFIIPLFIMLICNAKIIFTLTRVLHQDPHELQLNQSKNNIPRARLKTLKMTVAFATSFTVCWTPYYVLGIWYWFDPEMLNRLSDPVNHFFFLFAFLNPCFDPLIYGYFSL
Beta-2 adrenergic receptor (Homo sapiens), sequence (P07550 whole entry, looked up): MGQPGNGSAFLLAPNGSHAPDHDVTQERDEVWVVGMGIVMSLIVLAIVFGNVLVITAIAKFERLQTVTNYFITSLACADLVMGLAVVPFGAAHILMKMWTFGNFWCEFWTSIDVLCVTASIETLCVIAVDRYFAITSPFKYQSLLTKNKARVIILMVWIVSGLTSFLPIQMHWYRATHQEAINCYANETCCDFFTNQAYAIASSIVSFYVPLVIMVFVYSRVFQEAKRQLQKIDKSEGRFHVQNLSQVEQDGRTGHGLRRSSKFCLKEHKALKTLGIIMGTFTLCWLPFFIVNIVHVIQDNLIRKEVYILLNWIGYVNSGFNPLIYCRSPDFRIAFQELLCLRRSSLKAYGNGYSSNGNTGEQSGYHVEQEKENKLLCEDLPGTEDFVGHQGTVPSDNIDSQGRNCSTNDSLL
Muscarinic acetylcholine receptor M1 (Homo sapiens), sequence (P11229 whole entry, looked up): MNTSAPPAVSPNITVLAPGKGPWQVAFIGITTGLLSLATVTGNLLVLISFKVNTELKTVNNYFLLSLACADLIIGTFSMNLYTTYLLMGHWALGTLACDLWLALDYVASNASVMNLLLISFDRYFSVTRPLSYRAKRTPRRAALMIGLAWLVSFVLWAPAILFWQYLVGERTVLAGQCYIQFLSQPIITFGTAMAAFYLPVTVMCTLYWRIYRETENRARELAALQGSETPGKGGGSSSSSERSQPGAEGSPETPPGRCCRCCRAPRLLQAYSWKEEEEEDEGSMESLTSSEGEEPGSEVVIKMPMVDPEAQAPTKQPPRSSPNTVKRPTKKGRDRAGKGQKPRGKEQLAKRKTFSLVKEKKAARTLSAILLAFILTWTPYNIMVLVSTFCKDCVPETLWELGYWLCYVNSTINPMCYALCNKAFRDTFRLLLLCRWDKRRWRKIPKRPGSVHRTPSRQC
5-hydroxytryptamine receptor 2A (Homo sapiens), sequence (P28223 whole entry, looked up): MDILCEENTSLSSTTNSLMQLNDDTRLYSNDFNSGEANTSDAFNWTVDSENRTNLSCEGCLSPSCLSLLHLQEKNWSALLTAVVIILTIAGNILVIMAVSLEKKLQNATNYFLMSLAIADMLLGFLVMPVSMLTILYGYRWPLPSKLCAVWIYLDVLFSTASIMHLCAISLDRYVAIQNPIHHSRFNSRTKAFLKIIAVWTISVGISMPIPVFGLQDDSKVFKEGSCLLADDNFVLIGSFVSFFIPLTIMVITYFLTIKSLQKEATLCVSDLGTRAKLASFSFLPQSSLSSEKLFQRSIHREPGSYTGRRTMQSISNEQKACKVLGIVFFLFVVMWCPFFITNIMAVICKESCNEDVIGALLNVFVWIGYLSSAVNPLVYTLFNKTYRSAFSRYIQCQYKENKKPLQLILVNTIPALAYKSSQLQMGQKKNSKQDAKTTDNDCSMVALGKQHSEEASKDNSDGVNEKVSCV

Consider `COc1ccc(CN2CCN(C(c3ccc(F)cc3)c3ccc(F)cc3)CC2)c(OC)c1OC`, for which the Potency in [1] was 21.1 µM (active); in [9], 15.8 µM (active); in [12] it was 2.59 µM (active). The Potency result in experiment [2], in experiment [3], in experiment [6], in [7], in [8] and in experiment [10] was “inactive” throughout. Also, the Potency entry in experiment [11], in [13] and in experiment [14] was “inactive” each time. The outcome in experiment [4] and in experiment [5] was inactive.

Take `On1nnc2ccccc21`: the Potency result in [1], in experiment [2], in experiment [3], in [6], in [7] and in experiment [8] was “inactive” each time. The Potency entry in [9], in experiment [15], in experiment [12], in [16], in experiment [17] and in experiment [14] was “inactive” throughout. The Potency result in [18] was “inactive”. The outcome in experiment [4] and in experiment [5] was inactive.

`CC(C)=CCC1=C(O)c2ccccc2C(=O)C1=O`: the Potency result in experiment [1], in experiment [3], in experiment [6], in experiment [7], in experiment [8] and in experiment [11] was “inactive” each time. For the same molecule, the Potency entry in experiment [12], in [13], in [16] and in experiment [14] was “inactive” each time. Moreover, the Potency in [2] is 60.8 µM (active); in experiment [9] it was 3.61 µM (active); in [10], 4.06 µM (active). Moreover, the result in experiment [4] and in [5] was inactive.

With `Cc1nc(-c2ccc(OCC(C)C)c(C#N)c2)sc1C(=O)O`, the Potency entry in experiment [1], in [3], in [6], in experiment [7], in [8] and in experiment [9] was “inactive” in each case. Further, the Potency result in experiment [11], in [12], in experiment [13], in experiment [14] and in experiment [18] was “inactive” in each case. In addition, the Potency in [2] was 0.0531 µM (active). In addition, the outcome in experiment [4] and in experiment [5] was inactive.

In the case of `COc1cc(C(=O)NC2CCCNC2)cc(OC)c1OC` (centres undefined), the Potency result in [1], in experiment [2], in experiment [3], in [6], in experiment [7] and in [8] was “inactive” throughout. Moreover, the Potency result in experiment [9], in experiment [10], in experiment [19], in experiment [16], in experiment [17] and in [18] was “inactive” throughout. Further, the outcome in [4] and in experiment [5] was inactive.

In the case of `CCCCOc1cc(C(=O)NCCN(CC)CC)c2ccccc2n1`, the Potency result in experiment [1], in experiment [2], in experiment [3], in experiment [6], in experiment [7] and in [8] was “inactive” each time. For the same molecule, the Potency entry in experiment [9], in experiment [10], in experiment [12], in experiment [13], in experiment [16] and in experiment [17] was “inactive” in each case. Further, the Potency entry in experiment [14] and in experiment [18] was “inactive” in each case. The result in [4] and in experiment [5] was inactive.

Turning to `COc1cc2[nH]c(=O)[nH]c(=O)c2cc1OC`, the Potency entry in experiment [1], in experiment [2], in [3], in experiment [6], in [7] and in experiment [9] was “inactive” throughout. The Potency result in experiment [10], in experiment [15], in experiment [11], in [12], in experiment [13] and in [16] was “inactive” each time. The Potency result in experiment [17] and in experiment [18] was “inactive” each time. Also, the outcome in experiment [4] and in experiment [5] was inactive.

Turning to `CC(C)CC(=O)N[C@H](C(=O)N[C@H](C(=O)N[C@@H](CC(C)C)[C@@H](O)CC(=O)N[C@@H](C)C(=O)N[C@@H](CC(C)C)[C@@H](O)CC(=O)O)C(C)C)C(C)C` (Isovaleryl-VV[Sta]A[Sta]-OH), the Potency entry in experiment [1], in experiment [2], in experiment [3], in experiment [6], in [7] and in experiment [8] was “inactive” throughout. Further, the Potency result in [9], in experiment [10], in experiment [19], in experiment [16], in experiment [17] and in experiment [14] was “inactive” in each case. Moreover, the Potency result in [18] was “inactive”. The result in experiment [4] and in [5] was inactive.
